According to PubChem BioAssay (Tox21):
Results filed as inconclusive are left out. Where a call stands in place of a potency, no number is given. Activity calls are given as the source filed them. Calls follow the shape of the dose curve; as a rule, active = well fitted cell-killing curve with a large enough effect in the repeat runs (not every such curve was filed as active); inconclusive = weak or mixed curves, or effect the other way; inactive = no such curve, though single readings can be large or run the other way.

Assay: qHTS assay to identify small molecule antagonists of the estrogen related receptor signaling pathway with the pleiotropic PPARgamma coactivator (PGC) from Tox21 10K library - cell viability counter screen (AID 1224840); also: nearly all actives have a fitted effect of over 40% in size
Conditions: PGC/ERR reporter cells viability, CellTiter-Fluor, 17.5 h; series mostly up to 92.4 µM; viability change, negative = cytotoxic: at the top concentration
From the text: National Center for Advancing Translational Sciences [NCATS]
NIH Chemical Genomics Center [NCGC]
U.S. Environmental Protection Agency [EPA]
National Institutes of Environmental Health Sciences [NIEHS]
National Toxicology Program [NTP]
U.S. Food and Drug Administration [FDA]
Estrogen related receptors (ERRs), the first orphan nuclear receptors discovered, play an important role in the control of cellular energy metabolism. ERRs are required for high-energy production in response to the environmental challenges. The pleiotropic PPARgamma coactivator (PGC) is a major partner of ERR and a key regulator in energy homeostasis. Together they have been implicated in the etiology of metabolic disorders such as Type 2 diabetes and metabolic syndrome. ERR-alpha was also identified as an adverse marker for breast cancer progression; ERR-alpha-positive tumors have a poor prognosis. To screen and to identify environmental compounds that perturb the ERR and PGC/ERR signaling pathways could provide valuable information for potential therapeutic or preventive measures in the treatment of metabolic disease. To differentiate true PGC/ERR antagonists or agonist from cytotoxic substances, the assay is multiplexed with cell viability assay.
Tox21 Assay Protocol Summary:
The PGC/ERR cells were dispensed at 2,000 cells/5 ul/well in 1536-well white plates using a Multidrop dispenser. After the assay plates were incubated at a 37 C/5% CO2 incubator for 6 hours, 23 nL of compounds dissolved in DMSO, positive and negative controls or DMSO only was transferred to the assay plate by a pin tool. The plates were incubated at 37 C for 17.5 hours. 1 ul/well of CellTiter-Fluor reagent was added into the assay plates using a Flying Reagent Dispenser. After 30-minute incubation at 37 C/5% CO2, the fluorescence intensity in the plates was measured using a ViewLux plate reader.

Row | SMILES | Potency | viability change, negative = cytotoxic
1 | OC[C@H]1O[C@@](CO)(O[C@H]2O[C@H](CO)[C@@H](O)[C@H](O)[C@H]2O)[C@@H](O)[C@@H]1O | inactive | 
2 | CC(C)(C)[C@@H](O)[C@@H](Cc1ccc(Cl)cc1)n1cncn1 | inactive | 
3 | O=C1CCC(N2C(=O)c3ccccc3C2=O)C(=O)N1 (stereo not given) | inactive | 
4 | O=C=NCCCCCCN=C=O | inactive | 
5 | CC(O)COCC(C)O (stereo not given) | inactive | 
6 | O=C(O)CC(C(=O)O)C(CC(=O)O)C(=O)O (stereo not given) | inactive | 
7 | COc1cc(Cc2cnc(N)nc2N)cc(OC)c1OC | inactive | 
8 | C#C[C@]1(O)CC[C@H]2[C@@H]3CCC4=CC(=O)CC[C@@H]4[C@H]3CC[C@@]21C |  | -10.8% [at 42.5 µM] (inactive)
9 | N[C@@H](Cc1cc(I)c(Oc2cc(I)c(O)c(I)c2)c(I)c1)C(=O)O | inactive | 
10 | COc1ccc(Nc2ccccc2)c(C)c1 | inactive | 
11 | O=C(Oc1ccccc1)c1ccccc1 | inactive | 
12 | CCC(O)OC(O)CC (stereo not given) | inactive | 
13 | CCCCCCCCCCCCCCCO | inactive | 
14 | CC(c1cc2ccccc2s1)N(O)C(N)=O (stereo not given) | inactive | 
15 | c1ccc(OCCOc2ccccc2)cc1 | inactive | 
16 | O=c1[nH]c(=O)n([C@H]2CCCO2)cc1F | inactive | 
17 | C[C@H]1C[C@H]2[C@@H]3CCC4=CC(=O)C=C[C@]4(C)[C@@]3(F)[C@@H](O)C[C@]2(C)[C@@]1(O)C(=O)CO | inactive | 
18 | CC(=O)Nc1cccc(O)c1 | inactive | 
19 | O=C(O)CCCC[C@@H]1SC[C@@H]2NC(=O)N[C@@H]21 | inactive | 
20 | Cc1ccc(N(C)C)cc1 | inactive | 

Row | SMILES | Potency | viability change, negative = cytotoxic
21 | CCCCCCCCCCCCS | inactive | 
22 | Cc1cc(C)c(C)cc1C | inactive | 
23 | OCc1cccnc1 | inactive | 
24 | COCCCOc1ccnc(CS(=O)c2nc3ccccc3[nH]2)c1C (stereo not given) |  | -8.64% [at 42.5 µM] (inactive)
25 | O=C(O)c1cc(O)c(O)c(O)c1 | inactive | 
26 | OCCOCCN1CCN(C2=Nc3ccccc3Sc3ccccc32)CC1 |  | 0.0782% [at 42.5 µM] (inactive)
27 | CCCCCCOCCO | inactive | 
28 | CN(C)CCCN | inactive | 
29 | CCC(O)OCCCOC (stereo not given) | inactive | 
30 | CCCCCC/C(C=O)=C\c1ccccc1 | inactive | 
31 | C=CCNC(N)=S | inactive | 
32 | CC(=O)c1ccccc1 | inactive | 
33 | O=c1[nH]c(=O)n([C@H]2C[C@H](O)[C@@H](CO)O2)cc1Br | inactive | 
34 | C[Si](O[Si](C)(C)C)O[Si](C)(C)C | inactive | 
35 | CCCCCCCCCCCCc1ccccc1 | inactive | 
36 | CN(C)CCC(c1ccccc1)c1ccccn1 (stereo not given) | inactive | 
37 | CCCCCCCC(=O)OC | inactive | 
38 | C=CCOC(=O)c1ccccc1C(=O)OCC=C | inactive | 
39 | O=P(OC(CCl)CCl)(OC(CCl)CCl)OC(CCl)CCl |  | -21.5% (inactive)
40 | CC(=O)CC(=O)Nc1ccccc1 | inactive | 
